In PubChem BioAssay:
Where “and” joins values, the source holds several entries; their conditions need not be identical. Identical values can stand only once. Inconclusive results are not listed. Calls of active or inactive are those of the source.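 The calls were made as follows, unless noted: active = normalized viability below 100% at a tested concentration; inactive = the rest.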

What was measured:
[1] = circadian clock period modulators, cell-based, LOPAC library, luminescence reporter (AID 2774; call rule not given here;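 also: values are relative to mean of DMSO wells on each plate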); conditions: circadian reporter cells, at 7 µM, actives lie on both sides
[2] = hESC survival regulators, cell-based (AID 493140; call rule not given here;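 also: cells exposed to compounds for four days before counting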); conditions: human embryonic stem cell survival screen; stronger effect = higher value
[3] = liver-stage malaria parasite growth inhibition, primary screen, cell-based, HepG2, luciferase luminescence, HepG2 viability (AID 624349; in the data active = parasite load remaining mostly below about 12%, no sharp cut-off; inactive = mostly above about 10%;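 also: 100% = mean of DMSO negative control wells on the same plate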); conditions: P. berghei liver stage in HepG2, luciferase luminescence, concentration not given here; parasite load remaining: stronger effect = lower value; viability: measured here: HepG2 viability without parasites
[4] = system: Hepatitis C virus NS3 helicase; assay: HCV NS3 helicase inhibitors, primary screen, biochemical, fluorescence polarization, LOPAC1280 library (AID 687035; in the data active = inhibition above about 37%); conditions: Purified HCV NS3 helicase, Cy5-dT15 ssDNA binding fluorescence polarization; stronger effect = higher value; concentration not given here
[5] = Cy5 fluorescence quenching or enhancement artefacts, artefact control for HCV NS3 helicase inhibitor project, biochemical, LOPAC1280 (AID 687037; call rule not given here); conditions: Cy5-DNA-NS3h complex fluorescence interference counterscreen
[6] = system: Aerobactin synthetase IucA (Klebsiella pneumoniae); assay: IucA aerobactin synthetase inhibitors, biochemical, Tocris library, absorbance (AID 1345561; call rule not given here;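 also: 100% = enzyme without compound and 0% = no enzyme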); conditions: purified IucA enzyme assay, absorbance (OD) read-out; stronger effect = lower value;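 tested at 8 µM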
[7] = growth inhibition of DIPG glioma cells, dose response, cell-based, SU-DIPG-XIII, MIPE4.0, CellTiter-Glo, qHTS (AID 1347061; cut-off not given, nearly all actives have AC50 up to about 37 µM;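 also: cells exposed to compound for 48 hours before readout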); conditions: SU-DIPG-XIII viability, CellTiter-Glo ATP luminescence
[8] = growth inhibition of DIPG glioma cells, dose response, cell-based, SU-DIPG-IV, MIPE4.0, CellTiter-Glo, qHTS (AID 1347063; cut-off not given, nearly all actives have AC50 up to about 30 µM;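 also: compound exposure lasted 48 hours before the viability readout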); conditions: SU-DIPG-IV viability, CellTiter-Glo ATP luminescence
[9] = growth inhibition of DIPG glioma cells, dose response, cell-based, SU-DIPG-XIII, MIPE5.0, CellTiter-Glo, qHTS (AID 1347064; cut-off not given, nearly all actives have AC50 up to about 23 µM); conditions: SU-DIPG-XIII viability, CellTiter-Glo ATP luminescence
[10] = SU-DIPG-XXV glioma cell viability, MIPE5.0 library, qHTS (AID 1347068; cut-off not given, nearly all actives have IC50 up to about 30 µM)
[11] = inhibitors of Cryptococcus chitosan production, flow cytometry, Cibacron Brilliant Red staining (AID 1347148; call rule not given here;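 also: compound exposure lasted three days at 37 degrees C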); conditions: Cryptococcus neoformans chitosan, stronger effect = lower value; at 10 µM unless noted
[12] = modifiers of HSF1 nuclear foci, imaging, Selleck Cancer Library (AID 1347162; in the data active = plate-normalised HSF1 focus index below about 0.46); conditions: human cells, at 10 µM; SSMD: measured here: HSF1 foci SSMD mean; cell count: measured here: cell number; plate-normalised HSF1 focus index: stronger effect = lower value
[13] = phospholipid biosynthesis inhibitors in animal cells, primary screen, cell-based, LOPAC library, screen 4 (AID 1347384; call rule not given here); conditions: phospholipid biosynthesis inhibition screen, at 10 µM
[14] = survival rescue of mitochondrial mutant cells in low glucose, primary screen, MELAS cybrids, Rieske KO mouse fibroblasts, CellTiter-Glo (AID 1508586;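 active = mean z-score across replicates of 1.96 or higher in either the MELAS or the Rieske mutant cell line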;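 also: z relative to plate mean and SD of compound and empty wells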)
[15] = ovarian cancer cell viability with rucaparib, profiling panel, oncology-focused library, rucaparib conditional (AID 1508598); conditions: patient-derived ovarian cancer cells, CellTiter-Glo viability, 144 h, stronger effect = lower value
[16] = viability rescue of complex I mutant cybrids, primary screen, cell-based, galactose medium, ATP luminescence (AID 1645843;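 active = z-score of at least 1.8 in each of two replicates, scored against plate mean and spread of sample wells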;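 also: positive z means more ATP and so rescue of galactose-driven cybrid death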); conditions: complex I mutant cybrid cells, 72 h, stronger effect = higher value
[17] = growth inhibition of DIPG glioma cells, dose response, cell-based, SU-DIPG-XVII, MIPE5.0, CellTiter-Glo, qHTS (AID 1347060; cut-off not given, nearly all actives have AC50 up to about 26 µM); conditions: SU-DIPG-XVII viability, CellTiter-Glo ATP luminescence
[18] = viability loss in pontine glioma line – cell-based, SU-DIPG-XXV, MIPE5.0, CellTiter-Glo, qHTS, dose response (AID 1347065; cut-off not given, nearly all actives have AC50 up to about 26 µM;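 also: cells exposed to compound for 48 hours before ATP readout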); conditions: CellTiter-Glo ATP luminescence
[19] = sensitizers of A549 cells to miR-34 induction, primary screen, imaging, A549 dox-inducible miR-34, nuclei and caspase counts (AID 1347080;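 active = compounds whose cell count with miR-34 switched on is under 0.7 times the count with it off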); conditions: A549 miR-34 inducible, Hoechst nuclei count, 48 h
[20] = kinase inhibitors against Plasmodium liver-stage infection, cell-based, known kinase inhibitor set, luminescence, hepatoma host viability (AID 624392; call rule not given here;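 also: infected cells incubated roughly two days before readout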); conditions: Plasmodium liver stage in hepatoma cells, luciferase luminescence, concentration not given here; liver cell % of control: measured here: host liver cell viability; parasite % of control: stronger effect = lower value
[21] = growth inhibition of DIPG glioma cells, dose response, cell-based, JHH-DIPG-1, MIPE4.0, CellTiter-Glo, qHTS (AID 1347062; cut-off not given, nearly all actives have AC50 up to about 27 µM;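 as to AC50: cells exposed to compound for two days before readout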); conditions: JHH-DIPG-1 viability, CellTiter-Glo ATP luminescence
[22] = SU-DIPG-VI glioma cell viability, MIPE4.0 library, CellTiter-Glo luminescence, qHTS (AID 1347066; cut-off not given, nearly all actives have AC50 up to about 30 µM;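 also: cells exposed to compound for 48 hours before readout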); conditions: CellTiter-Glo ATP luminescence
[23] = MELAS cybrid survival, CellTiter-Glo 48 h, stronger effect = higher value
[24] = Rieske KO mouse fibroblast survival, CellTiter-Glo 72 h
[25] = stronger effect = lower value, cell number ratio, induced over uninduced
[26] = measured here: relative caspase fold change +Dox/-Dox
[27] = measured here: total cells with miR-34 induction, stronger effect = lower value
[28] = measured here: total cells without miR-34 induction

O=c1cc(N2CCOCC2)oc2c(-c3ccccc3)cccc12
79.9%: viability [3]
active: AC50 [8] 2640 nM | viability ([15]; at 0.000305 µM, OCI-C5x cells, with rucaparib 10 µM, 100% = cells with rucaparib alone) 97.6% | viability ([15]; at 0.000305 µM, OCI-P5x cells, with rucaparib 20 µM, 100% = cells with rucaparib alone) 93.4% | viability ([15]; at 0.000305 µM, OCI-P5x cells, without rucaparib) 83.4% | viability ([15]; at 0.00122 µM, OCI-P5x cells, with rucaparib 20 µM, 100% = cells with rucaparib alone) 97.2% | viability ([15]; at 0.00122 µM, OCI-P5x cells, without rucaparib) 86.3% | viability ([15]; at 0.00488 µM, OCI-C5x cells, with rucaparib 10 µM, 100% = cells with rucaparib alone) 93% | viability ([15]; at 0.00488 µM, OCI-P5x cells, with rucaparib 20 µM, 100% = cells with rucaparib alone) 99.1% | viability ([15]; at 0.00488 µM, OCI-P5x cells, without rucaparib) 95.7% | viability ([15]; at 0.0195 µM, OCI-P5x cells, with rucaparib 20 µM, 100% = cells with rucaparib alone) 98.1% | viability ([15]; at 0.0195 µM, OCI-P5x cells, without rucaparib) 96% | viability ([15]; at 0.0781 µM, OCI-P5x cells, without rucaparib) 98.9% | viability ([15]; at 0.313 µM, OCI-P5x cells, with rucaparib 20 µM, 100% = cells with rucaparib alone) 98% | viability ([15]; at 0.313 µM, OCI-P5x cells, without rucaparib) 97.6% | viability ([15]; at 1.25 µM, OCI-C5x cells, with rucaparib 10 µM, 100% = cells with rucaparib alone) 94% | viability ([15]; at 1.25 µM, OCI-P5x cells, with rucaparib 20 µM, 100% = cells with rucaparib alone) 99.6% | viability ([15]; at 5 µM, OCI-C5x cells, with rucaparib 10 µM, 100% = cells with rucaparib alone) 98.7% | viability ([15]; at 5 µM, OCI-P5x cells, with rucaparib 20 µM, 100% = cells with rucaparib alone) 96.2% | viability ([15]; at 5 µM, OCI-P5x cells, without rucaparib) 93.7% | z-score [16] 5.55 and 5.94
0.668: z-score [14, 24]
1.15: SSMD [12]
6500: cell count [12]
inactive: period change [1] 0.01 h | survival [2] 83.6 | parasite load remaining [3] 36% | inhibition [4] -3% | fluorescence ratio (interference) [5] 1 | remaining activity [6] 118% | outcome [7] | outcome [9] | outcome [10] | fold fluorescence [11] 9.29 [at 162.7 µM] | plate-normalised HSF1 focus index [12] 1.06 | outcome [13] | z-score [14, 23] -0.417 | viability ([15]; at 0.000305 µM, OCI-C5x cells, without rucaparib) 103% | viability ([15]; at 0.00122 µM, OCI-C5x cells, with rucaparib 10 µM, 100% = cells with rucaparib alone) 102% | viability ([15]; at 0.00122 µM, OCI-C5x cells, without rucaparib) 103% | viability ([15]; at 0.00488 µM, OCI-C5x cells, without rucaparib) 104% | viability ([15]; at 0.0195 µM, OCI-C5x cells, with rucaparib 10 µM, 100% = cells with rucaparib alone) 102% | viability ([15]; at 0.0195 µM, OCI-C5x cells, without rucaparib) 104% | viability ([15]; at 0.0781 µM, OCI-C5x cells, with rucaparib 10 µM, 100% = cells with rucaparib alone) 106% | viability ([15]; at 0.0781 µM, OCI-C5x cells, without rucaparib) 101% | viability ([15]; at 0.0781 µM, OCI-P5x cells, with rucaparib 20 µM, 100% = cells with rucaparib alone) 102% | viability ([15]; at 0.313 µM, OCI-C5x cells, with rucaparib 10 µM, 100% = cells with rucaparib alone) 106% | viability ([15]; at 0.313 µM, OCI-C5x cells, without rucaparib) 108% | viability ([15]; at 1.25 µM, OCI-C5x cells, without rucaparib) 109% | viability ([15]; at 1.25 µM, OCI-P5x cells, without rucaparib) 102% | viability ([15]; at 5 µM, OCI-C5x cells, without rucaparib) 107%

COc1cc(SC)ccc1C(=O)N1CCC(Cc2ccccc2)CC1
inactive: parasite load remaining [3] 38.9% | inhibition [4] 1% | fluorescence ratio (interference) [5] 1 | remaining activity [6] 78.3% | outcome [17] | outcome [9] | outcome [18] | outcome [10] | fold change [19, 25] 1.03 and 0.864 | outcome [13] | z-score [16] -0.91 and -0.635
0.962 and 1.6: fold change [19, 26]
7280 and 6350: cell count [19, 27]
7040 and 7350: cell count [19, 28]
67%: viability [3]

Oc1ccc(-c2nc(-c3ccc(F)cc3)c(-c3ccncc3)[nH]2)cc1
95.1%: viability [3]
inactive: survival [2] 94 | parasite load remaining [3] 28.5% | parasite % of control [20] 14.8% and 19.2% and 29.9% | inhibition [4] -3% | fluorescence ratio (interference) [5] 0.9 | remaining activity [6] 114% | outcome [21] | outcome [22] | outcome [10] | fold fluorescence [11] 8.11 [at 150.9 µM] | outcome [13] | z-score [14, 23] -0.659 | z-score [16] 1.04 and 0.455
0.329: z-score [14, 24]
85.2% and 83.2% and 90.8%: liver cell % of control [20]
active: period change [1] 1.07 h | AC50 [7] 5900 nM | AC50 [8] 23500 nM

Cc1ccc(NC(=O)c2cccc(N(C)C)c2)cc1NC(=O)c1ccc(O)cc1
0.706: z-score [14, 24]
2700 and 8980 and 8620: cell count [19, 28]
inactive: survival [2] 103 | remaining activity [6] 115% | outcome [10] | fold change [19, 25] 1.11 and 0.903 and 0.921 | fold fluorescence [11] 3.78 [at 128.4 µM] | z-score [14, 23] -0.437 | z-score [16] 1.09
0.888 and 0.797 and 0.511: fold change [19, 26]
2990 and 8110 and 7940: cell count [19, 27]
active: AC50 [7] 662 nM | AC50 [21] 3320 nM | AC50 [8] 935 nM
